Earlier results on 23 compounds are cited in PubChem BioAssay AID977610.

In general, Ki refers to the dissociation constant of the complex between target and ligand, obtained from inhibition or displacement.

In all, about 3,600 compounds went through this assay and about 3,600 (100%) were called active. Cut-off not given; nearly all actives show Ki up to about 18000 µM. So high a share suggests a set chosen from earlier hits. Some of the results follow.

The nature of the series: PubChem AID 977610. The following applies: PDB protein-ligand complexes, literature Ki.
The mark [1] stands for this setting: protein: type II dehydroquinase dehydratase from Mycobacterium tuberculosis, PDB entry 4kiw unless noted.

As for `O=C(O)c1cc(OCc2cccc([N+](=O)[O-])c2)cc(C(=O)O)c1`, under setting [1], the Ki was 140 µM [protein: type II dehydroquinase dehydratase from Mycobacterium tuberculosis, PDB entry 4kiu] (active). Regarding `O=C(O)c1cc(O)c(O)c(Oc2cccc([N+](=O)[O-])c2)c1`, the Ki under setting [1] was 50 µM [protein: type II dehydroquinase dehydratase from Mycobacterium tuberculosis, PDB entry 4kij] (active). With `O=C(O)c1cc(NCc2cccc([N+](=O)[O-])c2)cc(C(=O)O)c1`, under setting [1], the Ki was 7.5 µM (active). As to `CCC(CC)O[C@@H]1CC(C(=O)O)C[C@H](N)[C@H]1NC(C)=O` (some centres undefined), the inhibition constant (Ki) under setting [1] is 0.017 µM [protein: neuraminidase, PDB entry 4gzt] (active). Take `CCC(CC)O[C@@H]1C=C(C(=O)O)C[C@H](N)[C@H]1NC(C)=O`: the Ki (protein: Neuraminidase from the B/Lyon/CHU/15.216/2011 virus, PDB entry 4cpy) is 0.491 µM (active) and the Ki (protein: Neuraminidase, PDB entry 4gzp) is 0.0143 µM (active). As for `O[C@@H]1[C@@H](O)[C@H](O)[C@]2(O)CC[C@H]1N2`, the Ki under setting [1] is 4600 µM [protein: Beta-glucosidase 1, PDB entry 4iie] (active).

Take `O=C(O)CCCC(=O)O`: the Ki under setting [1] is 30000 µM [protein: Delta-1-pyrroline-5-carboxylate dehydrogenase, mitochondrial, PDB entry 4lh3] (active). Take `O=C(O)C(O)(C(F)(F)F)C(F)(F)F`: the Ki under setting [1] is 27 µM [protein: Mandelate racemase, PDB entry 4fp1] (active).

On to `O=C(CO)[C@@H](O)[C@H](O)CF`, for which the Ki under setting [1] is 25 µM [protein: XYLULOSE KINASE, PDB entry 4bc5] (active).

For the compound `CC(C)CN(C[C@@H](O)[C@H](Cc1ccccc1)NC(=O)O[C@H]1CO[C@H]2OCC(F)(F)[C@H]21)S(=O)(=O)c1ccc(N)cc1`, under setting [1], the Ki is 5.8e-06 µM [protein: HIV-1 Protease, PDB entry 4u8w] (active). For the compound `C[C@](COC(=O)Cc1ccccc1)([C@@H](Nc1c(C=O)cc2ccccn12)C(=O)O)S(=O)O`, the Ki under setting [1] was 0.042 µM [protein: Beta-lactamase SHV-1, PDB entry 4gd6] (active). Consider `OC(c1ccc(Cl)s1)(c1ccc(Cl)s1)[C@H]1CN2CCC1CC2`, for which the Ki under setting [1] was 0.36 µM [protein: Choline kinase alpha, PDB entry 4da5] (active). `CC(=O)N[C@H](Cc1ccccc1)P(O)O`: the Ki under setting [1] was 10 µM [protein: Serine protease splA, PDB entry 3ufa] (active). In the case of `CN(C)C[C@@H](c1ccc(O)cc1)C1(O)CCCCC1`, the Ki under setting [1] is 235 µM [protein: Transporter(delta13 mutant), PDB entry 4mm7] (active). For the compound `O=C(O)C[C@@]12O[C@H]3C=CCN[C@H]3[C@@H]1C(=O)N[C@H]2C(=O)O`, the Ki under setting [1] is 210 µM [protein: Glutamate receptor 2, PDB entry 4isu] (active). With `Nc1cccc(F)c1C(=O)O`, the Ki under setting [1] is 34 µM [protein: Mycobacterium tuberculosis anthranilate phosphoribosyl transferase, PDB entry 4owo] (active).

Turning to `Nc1c(F)cccc1C(=O)O`, under setting [1], the Ki was 1090 µM [protein: Mycobacterium tuberculosis anthranilate phosphoribosyl transferase, PDB entry 4owm] (active). As to `Cc1ncc(CO[P+](O)(O)O)c(CN=Nc2nc3ccccc3s2)c1O`, the Ki under setting [1] is 10.4 µM [protein: Mycobaterium tuberculosis transaminase BioA, PDB entry 4mqp] (active).

For `O[C@H]1[C@H](O)[C@@H](O)CN2CC[C@H](O)[C@H]12`, the Ki under setting [1] was 6.6 µM [protein: Beta-glucosidase 1, PDB entry 4iif] (active). In the case of `Nc1cc(F)ccc1C(=O)O`, under setting [1], the Ki is 380 µM [protein: Mycobacterium tuberculosis anthranilate phosphoribosyl transferase, PDB entry 4n8q] (active). For the compound `Nc1ccc(F)cc1C(=O)O`, the Ki under setting [1] is 60 µM [protein: Mycobacterium tuberculosis anthranilate phosphoribosyl transferase, PDB entry 4own] (active).

`Nc1nc(-c2ccc(Cc3ccccc3)cc2)cs1`: the Ki under setting [1] was 2 µM [protein: Human Leukotriene A4 Hydrolase, PDB entry 4l2l] (active). For `CCCCSC[C@H]1CN(Cc2c[nH]c3c(N)ncnc23)C[C@@H]1O`, the inhibition constant (Ki) under setting [1] was 1.5e-06 µM [protein: 5'-methylthioadenosine/S-adenosylhomocysteine nucleosidase, PDB entry 4f3c] (active).
